Compound activity from PubChem.
The list is not random: actives were taken first. Their share in the collection is about 10%.
hNpr1 antagonist = antagonists of human natriuretic peptide receptor Npr1 | AID 1347048 | P16066 | Potency, µM (doses to about 46.3 µM), for inactives: top-dose activity change, negative = inhibition, actives largely listed as inhibitors | 1.6% of 76,000 active | HEK293 hNpr1 GloSensor cGMP, ANP-stimulated luminescence; calls by dose curve; further: nearly all actives have a fitted effect of over 60% in size
Target sequence (P16066 whole entry, looked up): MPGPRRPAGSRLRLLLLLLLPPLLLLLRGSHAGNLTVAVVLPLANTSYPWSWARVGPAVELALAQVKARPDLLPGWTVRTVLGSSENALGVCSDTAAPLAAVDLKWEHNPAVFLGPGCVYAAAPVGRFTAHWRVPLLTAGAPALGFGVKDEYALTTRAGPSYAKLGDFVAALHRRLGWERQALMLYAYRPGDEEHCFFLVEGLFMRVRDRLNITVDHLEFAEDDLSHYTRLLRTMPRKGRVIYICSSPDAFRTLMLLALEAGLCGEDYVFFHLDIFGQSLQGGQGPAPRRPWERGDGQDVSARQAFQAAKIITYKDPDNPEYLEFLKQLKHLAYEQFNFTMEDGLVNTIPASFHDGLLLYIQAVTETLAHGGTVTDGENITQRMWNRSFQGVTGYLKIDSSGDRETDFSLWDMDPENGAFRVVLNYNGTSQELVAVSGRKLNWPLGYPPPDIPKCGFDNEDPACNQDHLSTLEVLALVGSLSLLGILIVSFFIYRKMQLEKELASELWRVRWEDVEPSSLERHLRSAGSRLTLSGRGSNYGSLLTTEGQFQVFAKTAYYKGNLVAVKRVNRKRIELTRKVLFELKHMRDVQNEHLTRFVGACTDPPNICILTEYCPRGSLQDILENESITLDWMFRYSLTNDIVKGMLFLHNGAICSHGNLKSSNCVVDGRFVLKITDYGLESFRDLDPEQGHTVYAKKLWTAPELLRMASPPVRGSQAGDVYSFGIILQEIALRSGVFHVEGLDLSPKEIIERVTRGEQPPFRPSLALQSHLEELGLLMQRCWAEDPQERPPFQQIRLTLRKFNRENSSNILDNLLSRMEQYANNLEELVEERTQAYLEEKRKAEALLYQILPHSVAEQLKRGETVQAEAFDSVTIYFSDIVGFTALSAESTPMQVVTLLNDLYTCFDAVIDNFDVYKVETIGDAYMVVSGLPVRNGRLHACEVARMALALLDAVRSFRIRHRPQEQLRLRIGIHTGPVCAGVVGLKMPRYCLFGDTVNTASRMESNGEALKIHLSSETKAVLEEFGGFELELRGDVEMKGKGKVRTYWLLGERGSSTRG
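HEK293 cells stably expressing human Npr1 and cGMP GloSensor pGS-40F, loaded 2 h with 2% GloSensor reagent, given compound 30 min at room temperature. Luminescence read before and 20 min after 0.1 nM hNppA.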
NIH3T3 tox = NIH 3T3 cell cytotoxicity. NIH 3T3 viability, CellTiter-Glo ATP luminescence, 48-72 h. Potency, µM (doses to about 96.7 µM), without a hit: at the top dose activity change, negative = cytotoxicity, actives largely listed as inhibitors. 4.3% of 94,000 active. AID 1345082; further: nearly all actives have a fitted effect of over 55% in size
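First NIH 3T3 cells are plated at 400 cells/well; next compound is pinned in; then plates incubate 48 or 72 hr at 37 °C; finally CellTiter-Glo is added and luminescence read after 10 min.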
FLuc inh = inhibitors of firefly (Photinus pyralis) luciferase; AID 1347043; purified P. pyralis luciferase, luminescence, biochemical; P08659; 2.5% of 76,000 active; Potency, µM (highest dose often 115 µM), most hits filed as inhibitors; further: nearly all actives have a fitted effect of over 65% in size
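Purified 10nM P. pyralis luciferase with 10uM D-luciferin and 10uM ATP in 50mM Tris acetate pH 7.5, 10mM Mg acetate, 0.01% Tween-20, 0.05% BSA. qHTS titration; luminescence read by CCD imager.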
HEK293 tox = HEK 293 cell cytotoxicity; HEK 293 viability, ATP luminescence (CellTiter-Glo), 48-72 h; 6.6% of 94,000 active; Potency, µM (titrated, usually from 115 µM), for the others: top-dose activity change, negative = cytotoxicity, most hits filed as inhibitors; further: nearly all actives have a fitted effect of over 60% in size
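Luminescence from cellular ATP, measured with CellTiter-Glo, indicates HEK 293 viability. Cells plated at 250 cells/well are treated with compound for 48 or 72 hr at 37 degree Celsius before reagent addition.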
GPT2 inhibitor = inhibitors of human GPT2 alanine aminotransferase; Q8TD30; Recombinant GPT2, coupled pyruvate oxidase/HRP Amplex Red fluorescence; Potency, µM (highest dose often 57.7 µM), for inactives: at the top dose activity change, negative = inhibition, hits mostly inhibitors; 0.25% of 100,000 active; further: nearly all actives have a fitted effect of over 60% in size
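Inhibition is scored from Amplex Red fluorescence generated when pyruvate oxidase and HRP act on pyruvate released by GPT2. Reactions contain 10ng/uL enzyme, 250uM a-KG and 2mM L-alanine and run 30 min at room temperature.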
* marks the source's active call; other numbers are inactive results; i = inactive; ? = inconclusive; / = not tested or not shown; [ ] = dose if it differs, or a comment. Unless noted, the call rests on the fitted dose curve; in most records, active means well fitted curve in the direction sought with a large enough effect; inconclusive means small, poorly fitted or top-dose-only effect, or another doubt; inactive means no such curve, though single readings can be large; an effect the other way counts as inactive or inconclusive. On the % scale 0 is the no-effect control and ±100 the full control effect; potency means the concentration at half of the fitted maximal effect.

SMILES | hNpr1 antagonist | NIH3T3 tox | FLuc inh | HEK293 tox | GPT2 inhibitor
COc1ccc(CCc2nc3nccc(-c4ccc5c(c4)OCCCO5)n3n2)cc1OC | -5% | ? | ? | 45µM* | -1%
Cc1cc(C)c2c(CC(=O)N[C@@H]3CCOC[C@H]3Oc3ccccn3)coc2c1 | 4% | ? | i | 50µM* | -5%[11.5 µM]
COc1ccc(Cl)cc1-c1ccc2c(c1)C(=O)N1CCN(C(=O)CN)C[C@H]1C(=O)N2 | 3%[70.6 µM] | 100µM* | i | ? | -17%[88.5 µM]
O=C(CCc1cccnc1)N1CC(COc2ccccc2)C2(C1)CN(c1ccccc1)C2 (stereo not given) | -1%[70.6 µM] | ? | i | 89µM* | 1%[88.5 µM]
Cc1cccc(NC(=O)c2ccc3c(c2)N(C)C2CCCCN2C3=O)c1 (stereo not given) | -1% | ? | 28µM* | ? | 1%
COCC1CN(C)CC12CCN(C(=O)c1cc(Cl)ccc1OC)CC2 (stereo not given) | -5% | -29% | i | ? | i
CCn1cc(C(=O)N2CCOc3c(O)cc(-c4ccccc4C)cc3C2)cn1 | -12% | ? | i | ? | 2%[11.5 µM]
Cc1cccc(-n2nc(C)c(CCC(=O)N(C)C(C)C)c2Oc2ccc(F)cc2F)c1 | ? | 40µM* | i | ? | i
CC1=C[C@@H](CNC(=O)NC(C)C)[C@H](C(C)C)C[C@H]1Cc1nnc(-c2ccccc2F)o1 | -19%[70.6 µM] | 32µM* | i | 79µM* | ?
O=C(c1cccc2[nH]ccc12)N1CC(Oc2ccc(-c3nc(-c4ccccc4)no3)cc2)C1 | -27% | ? | 16µM* | ? | i
Cc1ccc(CN2CCCC(c3nc(C(C)C)no3)CCNC(=O)CC2)s1 (stereo not given) | -17% | ? | i | ? | i
COc1ccc(C(=O)N2CCC(Cc3nc(C(C)C)no3)CC2)cc1 | ? | ? | i | ? | 4%
CCc1nc2c(c(-c3ccc(O)cc3)n1)CCN(C(=O)c1ccccc1C)CC2 | / | -28% | / | -6% | i
Cc1cccc(OCC(=O)N2CCC(n3cc(-c4nc(-c5ccccc5)no4)nn3)C2)c1 (stereo not given) | -2% | 13µM* | ? | 10µM* | i
COc1ccc(C(=O)N2CCC(c3n[nH]c(=O)n3-c3ccc(C)cc3)CC2)cc1OC | 0% | ? | i | 33% | -13%
O=C(NCCCn1ccnc1)c1ccc(C2CCCNC2)cc1 (stereo not given) | 4% | i | i | 0% | i
COC(=O)[C@@H]1Cc2c([nH]c3ccccc23)[C@H]2C[C@@H](NCCNC(C)=O)C[C@@H](c3ccccc3F)N21 | -5% | 79µM* | ? | ? | 0%
CN1CCN(c2ncnc3c2CN(C2CCC2)C(=O)CN3C)CC1 | / | ? | / | -9%[172 µM] | i
COc1ccc(CC(=O)NC2CCCN(c3cc(-c4ccc(F)cc4)[nH]n3)C2)cc1 (stereo not given) | -3% | 0% | i | -10% | i
c1ccc(-c2ccccc2Nc2cnc3ccc(-n4ccnc4)nn23)cc1 | ? | 25µM* | i | 32µM* | 3%[88.5 µM]
COc1ccc(-c2cn3cc(C(=O)N4CCCC4)nc3c(=O)n2CC2CC2)c(F)c1 | -25% | 32µM* | i | 32µM* | ?
O=C(NC1CC1)C1CCCCN1Cc1ccc(-c2cccs2)cc1 (stereo not given) | / | ? | / | 45µM* | i
COc1ccccc1CC(=O)N1CCCc2ncc(C(=O)NCc3ccc(OC)c(OC)c3)cc21 | ? | -18% | i | ? | -2%
O=C(c1ccccc1F)N1CCCC(C(=O)N2CCC(N3CCCC3=O)CC2)C1 (stereo not given) | / | -10% | / | i | i
c1cc(-c2cc3c(ccn3Cc3ccncc3)c(N3CCOCC3)n2)cc(N2CCOCC2)c1 | -2% | 32µM* | i | ? | i
SMILES | hNpr1 antagonist | NIH3T3 tox | FLuc inh | HEK293 tox | GPT2 inhibitor
COCCn1cc2c3c(cccc31)CN(C(=O)c1cccc(C(F)(F)F)c1)CC2 | -21% | 32µM* | i | ? | i
CN1CCN(Cc2cn3c(=O)n(C)cc(-c4ccccc4F)c3n2)CC1 | 0%[70.6 µM] | i | i | ? | 4%[88.5 µM]
CC(C)c1cccc(NC(=O)c2ccc3c(c2)N(C)C2CCCCN2C3=O)c1 (stereo not given) | -6% | ? | i | 28µM* | i
COc1ccc(-c2noc(-c3nc(-c4cccnc4)no3)n2)cc1 | -1% | 4% | i | 13% | -1%
CS(=O)(=O)N1CC2(CCCN(CC3CC3)C2)Cc2ccccc21 (stereo not given) | / | i | / | -15% | 3%
Cc1ccc2nc(C3CCCN(CC(C)C)C3)[nH]c(=O)c2c1 (stereo not given) | 4%[70.6 µM] | -1%[138 µM] | i | -7%[172 µM] | -1%
COc1ccc(C(=O)Nc2cc(C3CCCC3)nn2C)cc1 | / | ? | / | 100µM* | i
COc1ccc(CN2C(=O)[C@@H]3C[C@@H](CN3Cc3ccc4c(c3)OCO4)Oc3ccccc32)cc1 | -6% | -4% | i | i | 1%
O=C(CCC1CCCC1)NCc1nnc2c(-c3nc(C4CC4)no3)cccn12 | 6% | i | i | 5% | -2%
CC(C)c1ccc(NC(=O)c2ccc3c(c2)N(C)C2CCCN2C3=O)cc1 (stereo not given) | -15% | ? | 16µM* | 45µM* | i
COc1ccc(-c2noc([C@@H]3Cc4nc[nH]c4CN3C(=O)Nc3ccc(C)cc3)n2)cc1 | ? | ? | 18µM* | ? | ?
O=C(NCc1cccc(C(F)(F)F)c1)[C@@H]1CCCN1c1nccc(Nc2ccccc2Cl)n1 | / | ? | / | ? | -18%
OC(c1cccc(C(F)(F)F)c1)c1nc(Nc2ccc(N3CCOCC3)cc2)n[nH]1 (stereo not given) | ? | -16%[138 µM] | 35µM* | ? | ?
O=C(NC[C@H]1COCc2nc3cc(F)ccc3n21)c1ccc2c(c1)OCO2 | -2%[70.6 µM] | ? | ? | -30%[172 µM] | -3%[88.5 µM]
O=C(NCc1ccccc1)N[C@H]1CO[C@H]2[C@@H]1OC[C@@H]2n1nnnc1Oc1ccc(-n2ccnc2)cc1 | 0% | -2% | i | 0% | 1%
COc1ncccc1-c1cnc2[nH]cc(CC(=O)Nc3cccnc3)c2c1 | ? | ? | i | 89µM* | 3%[88.5 µM]
Cc1nn2c(c1-c1ccccc1C(C)C)N(C(=O)c1cc3ccccc3n1C)CCC2 | ? | 22µM* | i | 50µM* | 1%[88.5 µM]
COc1ccc2[nH]c3c(c2c1)CCNC31CCN(C(=O)C2CCOCC2)CC1 | 5% | -23% | i | -18% | i
Cc1cc2nc3n(c(=O)c2n1CC(=O)NCc1ccccc1Cl)CCCCC3 | 1% | -20% | i | ? | i
CCN1CCN(CCNC(=O)c2cc(-c3ccc(Cl)cc3)cn2CC)CC1 | -2% | 20µM* | i | 28µM* | -4%
COc1cccc(CN2Cc3nc(-c4c(C)noc4C)ccc3OCC2=O)c1 | -7%[70.6 µM] | 40µM* | i | ? | 5%[88.5 µM]
